Each structure is given as a SMILES string.

What all share (type): functional
Assay [1] deals with Solute carrier family 2, facilitated glucose transporter member 1 (Homo sapiens) (UniProt P11166). The experiment in a line: ST_JUDE_LEISH: Cytotoxicity at 2uM final concentration against transgenic Leishmania Mexicana promastigotes LmGLUT1 that are glucose transport deficient and complemented with the human glucose transporter GLUT1. Activity is measured by DNA content using SYBR green in vitro.

Assay [2] concerns the target Hexose transporter 1 (Plasmodium falciparum) (UniProt O97467). As to the kind of experiment: ST_JUDE_LEISH: Cytotoxicity at 2uM final concentration against transgenic Leishmania Mexicana promastigotes LmPfHT that are glucose transport deficient and complemented with the Plasmodium falciparum hexose transporter. Activity is measured by DNA content using SYBR green in vitro.

Assay [3] has as its target Glucose transporter (Leishmania mexicana) (UniProt O61059). The experiment in a line: ST_JUDE_LEISH: Cytotoxicity at 2uM final concentration against transgenic Leishmania Mexicana promastigotes LmGT2 that are glucose transport deficient and complemented with the L. Mexicana glucose transporter 2. Activity is measured by DNA content using SYBR green in vitro.

Chain of Solute carrier family 2, facilitated glucose transporter member 1 (Homo sapiens) (P11166 whole entry): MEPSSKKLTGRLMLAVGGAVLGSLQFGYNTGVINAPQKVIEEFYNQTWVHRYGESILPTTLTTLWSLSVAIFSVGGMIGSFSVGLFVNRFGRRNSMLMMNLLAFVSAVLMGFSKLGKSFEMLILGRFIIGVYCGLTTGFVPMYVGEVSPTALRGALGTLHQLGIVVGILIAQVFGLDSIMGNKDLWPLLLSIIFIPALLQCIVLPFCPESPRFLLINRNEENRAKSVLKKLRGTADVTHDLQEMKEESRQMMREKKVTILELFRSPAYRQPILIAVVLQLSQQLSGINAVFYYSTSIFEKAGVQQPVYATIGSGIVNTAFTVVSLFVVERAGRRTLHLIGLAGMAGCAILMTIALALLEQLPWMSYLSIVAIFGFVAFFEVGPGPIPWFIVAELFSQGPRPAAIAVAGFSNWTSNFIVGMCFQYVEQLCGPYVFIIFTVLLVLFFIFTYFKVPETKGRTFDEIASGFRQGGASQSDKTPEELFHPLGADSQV

One may read the inhibition as the change of the read-out against control, counted positive when it falls. Regarding `COc1cc(C(C)C)nc2ccc(NC(=O)c3ccc(C(=O)Nc4ccc5nc(C(C)C)cc(OC)c5c4)cc3)cc12`, the figures for the inhibition in assay [1], in assay [2] and in assay [3] were 6.44%, 5.94% and 3.76%, respectively.

With `Cc1cccc(-c2cc3cc(Nc4ccnc5cc(-c6nccs6)ccc45)ccc3[nH]2)c1`, the figures for the inhibition in assay [1], in assay [2] and in assay [3] were 1.71%, -0.37% and 1.12%, respectively.

As for `COCCNCc1cccc(-c2ccc3c(Nc4ccc(Oc5ccccc5)cc4)ccnc3c2)c1`, the inhibition in assay [1] was -0.07%; in assay [2], 1.17%; in assay [3], -0.14%.

`CN(C)CCCn1cncc1-c1ccc2ncnc(Nc3ccc4c(cnn4Cc4ccccc4)c3)c2c1`: the figures for the inhibition in assay [1], in assay [2] and in assay [3] were 1.25%, 1.38% and 1.35%, respectively.

As to `Cc1cc(=NN=Cc2ccc(Cl)cc2)c2ccc(F)cc2[nH]1`, the inhibition in assay [1] amounted to 2.07%; in assay [2] it was 2.71%; in assay [3], 1.54%.

In the case of `COc1cc(NC2=NS(=O)(=O)c3cc(Cl)ccc3N2C)cc(OC)c1OC`, the inhibition stood at 6.86% in assay [1], 6.41% in assay [2] and 7.53% in assay [3].

For `O=C(CSc1nc(-c2ccccc2Cl)ns1)Nc1cccc(F)c1`, the results for the inhibition in assay [1], in assay [2] and in assay [3] were -0.07%, -0.93% and 5.3%, respectively.

In the case of `CS(=O)(=O)c1cccc(-c2cnc3[nH]cc(-c4cccc(CCN)c4)c3c2)c1`, the values for the inhibition in assay [1], in assay [2] and in assay [3] were 4.65%, 3.48% and 8.44%, respectively.

Take `COc1ccc(CC2(c3ccc(F)cc3)N=C(N)N(CCCc3ccc4c(c3)OCO4)C2=O)cc1` (centres undefined): the results for the inhibition in assay [1], in assay [2] and in assay [3] were 4%, 5.58% and 5.39%, respectively.

For the molecule `CN1CC(c2ccccc2)c2cc(O)c(CN3CCCCC3)cc2CC1Cc1ccccc1` (centres undefined), the inhibition came to 9.54% in assay [1], 7.19% in assay [2] and 6.78% in assay [3].

Turning to `Cc1c(CNCCCNc2nc3ccccc3[nH]2)[nH]c2cc(Cl)cc(Cl)c12`, the inhibition in assay [1] stood at 25.5%; in assay [2], 49.4%; in assay [3], 41.6%.

For `Clc1cccc(C=NN=c2cc[nH]c3ccccc23)c1`, the values for the inhibition in assay [1], in assay [2] and in assay [3] were 1.39%, 2.56% and 2.9%, respectively.

In the case of `Cc1cc(=O)c(C2CCC(c3ccc(Cl)cc3)CC2)c(C)[nH]1` (centres undefined), the inhibition in assay [1] stood at 2.3%; in assay [2] it was 2.51%; in assay [3] it was 2.37%.

These data come from ChEMBL document CHEMBL3433997, “St. Jude Leishmania screening dataset” (2016).
